What is called inhibition is the relative decrease from the control value, in per cent.

SMILES strings stand for the structures. The whole screen tested about 360,000 compounds, of which about 7,300 (2%) were called active. No stated cut-off is given here; in the data, active means inhibition above about 50%; inactive means the rest. The sample as a whole holds a higher share of actives than the screen did.

This assay can be described thus: blockers of TWEAK-induced Fn14 reporter activity – luciferase reporter cells, uHTS, primary screen (AID 1159606). Particulars: TWEAK-stimulated Fn14 reporter cells, luciferase luminescence, 8 h; at 10 µM; hits give high values.
Consider `CCCCc1cc(=O)oc2c(C)c(OCC(=O)N3CCC(C(N)=O)CC3)ccc12`, for which the inhibition is -5.28% (inactive). For the compound `O=c1oc2ccccc2cc1-c1cn(-c2ccccc2)c(=S)[nH]1`, the inhibition was 107% (active). As for `CC1CC(=O)Nc2ccccc2N1C(=O)COc1ccc2cc(Br)ccc2c1` (stereo unspecified), the inhibition was -17.9% (inactive). Regarding `Cc1ccccc1CC1(CO)CCCN(Cc2ccc3c(c2)OCCO3)C1` (stereo unspecified), the inhibition was 6.31% (inactive). Turning to `CCOC(=O)C1CCCN(C(=O)c2cc(-c3cccs3)oc2C)CC1` (stereo unspecified), the inhibition was 31.6% (inactive).

In the case of `COc1ccc(OC)c(CN2C(=O)CCC2(C)c2nnnn2Cc2ccccc2)c1` (stereo unspecified), the inhibition was -0.14% (inactive). On to `COC(=O)[C@]12CCCCC=C1N(CCC1=CCCCC1)C(=O)[C@H](CC(=O)N1CCSCC1)C2`, for which the inhibition was -9.15% (inactive). As for `CCC1NC(=O)c2cccnc2-n2c1nc1ccc(C)cc1c2=O` (stereo unspecified), the inhibition was -40.1% (inactive).

With `Cc1cc(Cl)c2oc(C(=O)NC(C)c3ccncn3)c(C)c2c1` (stereo unspecified), the inhibition was -26.6% (inactive). As for `COc1ccc(Cl)cc1C=CC=NNC(=O)c1ccncc1`, the inhibition is -16.2% (inactive). Consider `O=C1/C(=C\c2ccc([N+](=O)[O-])cc2)CS(=O)(=O)C/C1=C/c1ccc([N+](=O)[O-])cc1`, for which the inhibition was 103% (active). Take `COCOCCn1cc(CN2CCS(=O)(=O)N(Cc3ccc(-c4ccc(OC)cc4)cc3)C(CC(C)C)C2=O)nn1` (stereo unspecified): the inhibition is -6.75% (inactive).

With `S=c1[nH]nc(-c2cccnc2)n1/N=C/C(Cl)=C\c1ccccc1`, the inhibition was 55.4% (active). Regarding `CC(=O)NCC(=O)N(C)C(C(=O)Nc1ccc2c(c1)OCCO2)c1ccccc1` (stereo unspecified), the inhibition was 7.79% (inactive). The figure for `CC(C)(C)NC(=O)CN(C(=O)c1csnn1)c1ccccc1-c1ccccc1` is -13.7% (inactive); for `Cc1nnc(OCC(=O)NCCC2=CCCCC2)c2ccccc12` it is 8.22% (inactive); for `COc1ccc(S(=O)(=O)N2CCOCC2)cc1NC(=O)CC1CC2CCC1C2` (stereo unspecified) it is 3.62% (inactive). As to `O=C1NC(O)CCN1C1CC(O)C(CO)O1` (stereo unspecified), the inhibition is 2.05% (inactive). Under `CNC(=O)c1ccsc1NC(=O)c1ccc(S(=O)(=O)N2CCc3ccccc32)cc1` stands 54.5% (active). On to `CN(C)Cc1ccc(F)cc1Sc1cc(Cl)ccc1Cl`, for which the inhibition was 5.28% (inactive).

Consider `Cc1cccc(CS(=O)(=O)c2ncc(Cl)c(C(=O)Nc3ccc(F)cc3)n2)c1`, for which the inhibition is 77% (active).

`Cc1noc(C)c1NC(=O)N(C)C[C@@H]1Oc2cc(Br)ccc2S(=O)(=O)N([C@@H](C)CO)C[C@H]1C`: the inhibition was 18.1% (inactive). On to `COc1ccc(S(=O)(=O)N2CCCCC2)cc1NC(=O)COc1ccccc1`, for which the inhibition was 22.4% (inactive). Consider `COCCNc1nc(Nc2ccccc2Cl)c2sc(-c3ccccc3)cc2n1`, for which the inhibition was -18.2% (inactive). With `CCN1CCN(c2sc(S(C)(=O)=O)nc2S(=O)(=O)c2ccc(Cl)cc2)CC1`, the inhibition was 31.6% (inactive). `COc1cccc(/C=C(/CC(=O)Nc2ccc(N3CCOCC3)cc2)c2nc3ccccc3s2)c1`: the inhibition is 62.8% (active). Consider `CCCCn1c(O)c(N=NC(=O)Cn2c(C(F)(F)F)nc3ccccc32)c2ccccc21`, for which the inhibition is -12.1% (inactive). For `FC(F)(F)C1CCCN(c2nsc3ccccc23)C1` (stereo unspecified), the inhibition is 7.5% (inactive). Consider `CCOc1ccc(CN2CCN(CCCc3ccccc3)C(CCO)C2)cc1` (stereo unspecified), for which the inhibition was 1.65% (inactive).

Take `CCc1ccc(NC(=O)Nc2ccncc2)cc1`: the inhibition is -5.44% (inactive).

On to `CCOC(=O)C1=C(C)N=c2s/c(=C\C(=O)OC)c(=O)n2C1c1ccc(OC)cc1` (stereo unspecified), for which the inhibition is 87.1% (active). Regarding `O=C(/C=C\c1cn(-c2ccccc2)nc1-c1cccs1)N1CCOCC1`, the inhibition was 98.4% (active). As for `Cc1cc(C)n2c(NCc3ccccc3)c(CC(C)C)nc2n1`, the inhibition was -7.32% (inactive). For `CCC(NC(=O)c1ccccc1NC(=O)c1ccccc1)C(=O)NNC(=O)CSc1nc2ccccc2o1` (stereo unspecified), the inhibition is -0.91% (inactive).

On to `O=C(Nc1nnc(-c2ccc(F)cc2)s1)c1c(F)cccc1Cl`, for which the inhibition is 5.11% (inactive). The figure for `Cc1cc(=O)oc2c3c(cc(OCC(=O)NCC(O)c4ccccc4)c12)OC(C)(C)CC3` (stereo unspecified) is -0.31% (inactive); for `c1ccc(CN2CCC(N=C3NN=C(c4ccc5c(c4)OCCO5)CS3)CC2)cc1` it is 57.6% (active). Turning to `COC(=O)c1cc(=O)n(-c2c(Cl)cc(C(F)(F)F)cc2Cl)[nH]1`, the inhibition is 7.88% (inactive). Under `CC1CCN(C(=O)c2ccc(S(=O)(=O)Cc3cc(F)ccc3F)c([N+](=O)[O-])c2)CC1` stands 83.4% (active); under `O=C(NCc1ccc(F)cc1F)[C@@H]1CCCN1C(=O)[C@@H]1CCCN1C(=O)c1cccc(Cl)c1`, 22.6% (inactive); under `CN1C(CC(=O)Nc2ccc(Br)cc2)c2ccccc2CC1(C)C` (stereo unspecified), 12.1% (inactive). `Cc1ccc(C(=O)NCC(=O)OCc2nnc(-c3ccccc3)o2)cc1`: the inhibition was 9.26% (inactive). Turning to `O=C(Nc1ccc2c(c1)OCCO2)C1CCCN(c2ncccn2)C1` (stereo unspecified), the inhibition was 67.2% (active). Regarding `CC1(C(=O)NS(=O)(=O)c2cccs2)CCN1C(=O)Cc1ccc(-c2ccccc2)cc1` (stereo unspecified), the inhibition was 6.14% (inactive). Regarding `O=S(=O)(NCC1CCCO1)c1ccc2ccccc2c1` (stereo unspecified), the inhibition was -2.08% (inactive). For the compound `CC(Oc1ccc(F)cc1)C(=O)Nc1ccccc1C(=O)NC1CC1` (stereo unspecified), the inhibition is 8.99% (inactive). With `O=C1NC[C@H](Cc2ccc(O)cc2)N(C[C@@H]2CCCN2C[C@H](Cc2ccccc2)N2C[C@H](Cc3ccccc3)N(CC3CCCCC3)C(=O)C2=O)C1=O`, the inhibition was -9.41% (inactive). Regarding `O=C(O)CC(Cn1cnnn1)c1ccccc1` (stereo unspecified), the inhibition is 0.41% (inactive). Turning to `O=C(CSc1ccccc1F)NC1CCS(=O)(=O)C1` (stereo unspecified), the inhibition was 2.35% (inactive). Under `Cc1ccc([C@@H]2CC(=O)[C@@H]3CN(S(=O)(=O)c4ccc(C)cc4)[C@H](c4ccccc4F)C[C@@H]3N2S(=O)(=O)c2ccc(Cl)cc2)cc1` stands -13.3% (inactive); under `CC1CN(S(=O)(=O)c2ccc(C(=O)Nc3sccc3C(N)=O)cc2)CC(C)O1` (stereo unspecified), -0.86% (inactive); under `O=C(Nc1ccc(N2CCOCC2)cc1)c1cccc2c(-c3ccc(F)c(F)c3)coc12`, -28% (inactive).

Regarding `CC(NC(=O)CCCC1CCCCC1)c1ccc(S(N)(=O)=O)cc1` (stereo unspecified), the inhibition is 11.9% (inactive). For `CCCCn1nnnc1C(c1ccccc1)N1CCN(c2ccccc2OC)CC1` (stereo unspecified), the inhibition was -11.6% (inactive). Turning to `CC(C)c1ccc(/C=C2\NC(=O)NC2=O)cc1`, the inhibition was 18.4% (inactive).

For `CCCn1c(N)c(N(CCOC)C(=O)C2CCCC2)c(=O)[nH]c1=O`, the inhibition is -6.44% (inactive). Under `O=C(Nc1ccc2c(c1)CCC2)c1cccc(S(=O)(=O)N2CCN(c3ccc(F)cc3)CC2)c1` stands 65% (active). The figure for `COc1ccc(NC(=O)CN2C(=O)NC(C)(c3ccccc3)C2=O)cn1` (stereo unspecified) is -0.71% (inactive). On to `O=C(OCC(=O)N1CCOCC1)c1ccc(N2CCOCC2)c([N+](=O)[O-])c1`, for which the inhibition was -16.3% (inactive).

With `COC(=O)C(Cc1c[nH]c2ccccc12)NC(=O)CCNC(=O)c1ccco1` (stereo unspecified), the inhibition was -24.2% (inactive). `COc1cccc(-c2nc3cc(C)ccc3o2)c1`: the inhibition is 51.2% (active).

The values above are taken from PubChem BioAssay AID1159606 (Sanford-Burnham Center for Chemical Genomics, 2016).
